Assay results reported in the supplement of paper PMC6555819.

tested on: VDR:RXRa (NR concentration 270 nM, RXRa partner concentration 90 nM); assay: PBM binding z-score (relative to random genomic background probes); higher = stronger binding; sequences stand for … in GC…GCGATTGACAGCGTAGAATGAAGG
Description: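 Protein-binding microarray (Agilent 4x180K custom design, double-stranded 60-nt probes: 5' GC cap, 34-nt variable region, 24-nt constant primer region; full probe sequence given). Purified or IVT nuclear receptor:RXRα heterodimers (3:1 NR:RXRα, mostly 270:90 nM) or homodimers were incubated for 1 h in PBS with 2% milk and no ligand, then detected with Alexa488 antibodies. Fluorescence from o1-orientation probes (~5 replicates averaged) was converted to z-scores against 500 random hg19 background probes. Variable regions are seed direct-repeat (DR0–DR5) sites, all their single-nucleotide variants and half-site ablations.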

Sequence | PBM binding z-score
AGAACGAGGGCAAAGAGTTGATAGCACGGGTGGC | 4.29
ACAGTCAGGTGAGTGAAGGTAACTCAGCTGGACG | -0.663
CCTCGGAGGACAGAGGGTCAGAGCTGTCCGCTTT | 0.544
TCTTGTAGATCAGGCAGGTTAAGAAAGCCTGAGT | 0.268
GCTAGCAGGCAATTTGGGTCACTCAATGACGGGC | 0.222
CAAACTAGGTCACGAAAGGTCGAAGTCGAATGAC | 5.72
CCTATTAGTTGGCCATAAGGGCAACCGAAGCTCG | 0.196
GGAACGAGGGTAAAGTTGATAGCATCTGTCGACG | 0.137
GCAGACAGGTGAAACTCAGGTAACTCAGGGTGGC | -0.101
TCTCGGAGGACCCGAAGGTCAGAGCTTTCCAGAG | 0.636
TCATATAGGAAAACAGGTGAAAGTCCGTAAGTTA | 1
CGTCAAAGTTCCAGGTAACGTAACAGAAAGCAGC | -0.14
GAACCAAGGTGAATAGGTCGTTGATGAGTAGGCG | 0.843
CCTACTGGGCCAAGGTCAATGATCAGTCAAAGCA | 2.24
TCTAACAGGCCAGAGGGTCACTCAAGAGGTACGG | 1.76
TCATATAGGTAAATGCTAGGTGAAAGCCCGATCT | 0.543
TCTAGTTGGTCACGGAGGTCACACTCGACGGGTA | 5.86
CCAGATAGGTGAAAGGTAACTCAGTCTGGTACGC | 0.921
TAGCCTAGGTCATTGGGCGAGTATAGTACGCATC | 2.14
GCTTGTAGATCAAGGTTAAGAAAGACTAAGCTAA | 0.156

Sequence | PBM binding z-score
TAGTCTAGGTCATTCAGGGGCCAGTATAGAAAGC | 3.15
ATCGAAAGGTAGAAGGTGAGTATACCCACCCGAA | -0.0163
TCATATAGGTAAATGTTAGGTGAAAGTCCGATCT | 1.23
CCGTACGGGTCACTCCAGGTTATAGCATCGGAGT | 4.39
TCTGCTAGGTCAGTTCGTCAGCTAACGAGCTGCC | 0.144
TTACCAAGGTGAGCTGAGGTCGTTAATCCAACTC | 3.68
ACTCGGAGGACAAAGGTCAGCGCTACGCCAGTGA | 3.41
TCTAGTTGGTCAAAGTTCACACACTCGAAATGCG | 4.44
TCGAGTAGGTGACCAATGGGGCATTCAGCTTTCT | -0.154
GCGACTGGGGCATCAGCAGGTTACCATAACTTAA | 0.0367
CCTGCTAGGTTATGGTCAGCTAATCTACAGTATG | -0.216
CCTATTAGTTGACAATAAGGGCAACCGAAGCTCG | 1.09
ACTATTAGTTGACTTAGGGCAACTGATACGACGC | 0.239
GATACAGGCTCAGCTAGAGGCCAGAGTATGGAAA | -1.02
TCTAGTTGGCCAAAGGTCACACACTCGAAATGCG | 4.93
CGTCCAAGGTCAGCAGGGCAGTGAAAGCGACGTG | 2.87
ATCTCTAGGTAACCAAGTTCAGTGAGTGCCGAAC | 4.27
TCTGCTAGGACAACGATGGTCAGCTAATCTGCTA | -0.784
CCGACTGGAGCAAAGGTTACCATACTCAGTACGA | 1.17
AGAAGGAGGTTACCAAAGATCAGGGAAACGCTTG | 0.838
